The source of these data is PubChem BioAssay (NCI).

Structures are written as SMILES. Compounds without any hit were thinned out: in the full panel of roughly 83,000, 20% have a hit.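 For each line, cells grew in 96-well plates with the test compound present at a single concentration for 48 hours.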 Unmarked numbers belong to inactive results. Calls of active or inactive are those of the source. The calls were made as follows: active = growth percent below 10; inactive = the rest.

Some test systems named below: NCI-H23 lung; NCI-H226 lung; NCI-H322M lung; HOP-62 NSCLC; NCI-H460 lung; HOP-92 NSCLC; NCI-H522 lung; A549/ATCC NSCLC; 786-0 renal; COLO 205 colon.
Common to all, as to experiment: NCI-60 one-dose screen, 48 h (100 = growth as untreated, 0 = no growth, -100 = all killed)
What all share (details): 10 µM unless noted

With `O=C(/C=C/c1cc2ccccc2[nH]c1=O)/C=C/c1cc2ccccc2[nH]c1=O`, the growth in the assay on NCI-H23 lung was -41.6% (active); in the assay on NCI-H226 lung it was -30.3% (active); in the assay with NCI-H322M lung, 86.9%; in the assay on HOP-62 NSCLC, 0.443% (active); in the assay on NCI-H460 lung, -36.7% (active); with HOP-92 NSCLC it was 68.7%. For the same compound, the growth in the assay on NCI-H522 lung was -51.1% (active); in the assay with A549/ATCC NSCLC it was -8% (active); in the assay on 786-0 renal, -59.5% (active); in the assay on COLO 205 colon, -11.6% (active).
As for `Cc1ccc(NC(=O)c2sc3nc4c(cc3c2N)C(=O)CCC4)cc1C`, the growth in the assay with NCI-H23 lung is 32.7%; in the assay on NCI-H226 lung it was 80.2%; in the assay on NCI-H322M lung, 42.5%; in the assay with HOP-62 NSCLC it was 23.5%; in the assay on NCI-H460 lung, 7.88% (active); in the assay with HOP-92 NSCLC, 90.8%. Moreover, the growth in the assay on NCI-H522 lung was -9.22% (active); in the assay on A549/ATCC NSCLC, 19.5%; in the assay with 786-0 renal it was 37.4%; with COLO 205 colon it was -25.2% (active).
On to `COCCOc1ccc(-c2nc3ccc(-c4nc5ccc(N6CCN(C)CC6)cc5[nH]4)cc3[nH]2)cc1`, for which the growth with NCI-H23 lung was -4.24% (active); with NCI-H226 lung, -8.04% (active); in the assay on NCI-H322M lung, 17%; in the assay on HOP-62 NSCLC it was 14.2%; with NCI-H460 lung, 35.9%; in the assay on HOP-92 NSCLC it was 26.4%. The growth in the assay with NCI-H522 lung was -41.9% (active); in the assay with A549/ATCC NSCLC, 67.9%; in the assay on 786-0 renal it was 26.8%; with COLO 205 colon it was -10.9% (active).
`c1ccc(Sc2ncnc3ccccc23)cc1`: the growth in the assay on NCI-H23 lung is 70.2%; in the assay with NCI-H226 lung it was 82.2%; with NCI-H322M lung it was 79.9%; with HOP-62 NSCLC, 99.4%; in the assay with NCI-H460 lung it was 89.9%; in the assay with HOP-92 NSCLC it was 48.9%. Besides, the growth is 82.8% in the assay on NCI-H522 lung, 90.4% with A549/ATCC NSCLC, 87.6% with 786-0 renal and 108% with COLO 205 colon.
For the compound `C=C1C(=O)O[C@H]2[C@H]1CC/C(Cn1cc(Cn3ccc4ccccc43)nn1)=C\CC[C@@]1(C)O[C@@H]21`, the growth in the assay on NCI-H23 lung was 45.6%; with NCI-H226 lung it was 76.8%; in the assay on NCI-H322M lung, 79.7%; with HOP-62 NSCLC it was 77.5%; with NCI-H460 lung, 86.5%; in the assay with HOP-92 NSCLC, -36.3% (active). In addition, the growth in the assay with NCI-H522 lung is -60.6% (active); in the assay with A549/ATCC NSCLC, 62%; in the assay on 786-0 renal, -19.5% (active); with COLO 205 colon it was -71.4% (active).
In the case of `COc1cc(C2CC(=O)c3c(C)nn(-c4nc5ccccc5[nH]4)c3C2)cc(OC)c1OC` (stereo not given), the growth is 86% with NCI-H23 lung; 65.9% in the assay on NCI-H226 lung; 67.8% with NCI-H322M lung; 32.3% in the assay on HOP-62 NSCLC; 73.7% in the assay with NCI-H460 lung; -3.61% (active) with HOP-92 NSCLC. The growth in the assay on NCI-H522 lung was 31.6%; in the assay with A549/ATCC NSCLC, 59.5%; with 786-0 renal, 23.8%; in the assay with COLO 205 colon, 126%.
On to `O=C1CC(c2nc3ccccc3s2)CN1C1CCCCC1` (stereo not given), for which the growth was 90.4% with NCI-H23 lung; 94.6% in the assay on NCI-H226 lung; 91.2% in the assay on NCI-H322M lung; 93.2% with HOP-62 NSCLC; 105% in the assay with NCI-H460 lung; 84.9% in the assay with HOP-92 NSCLC. In addition, the growth in the assay with NCI-H522 lung was 92.7%; with A549/ATCC NSCLC, 98.9%; in the assay with 786-0 renal it was 109%; in the assay on COLO 205 colon, 101%.
Regarding `COc1ccc(S(=O)(=O)NCCNc2nccc(-c3c(-c4cccc(N)c4)nc4sccn34)n2)cc1`, the growth is 103% in the assay with NCI-H23 lung; 96.1% in the assay on NCI-H226 lung; 111% with NCI-H322M lung; 110% in the assay with HOP-62 NSCLC; 99.6% in the assay with NCI-H460 lung; 96.2% in the assay on HOP-92 NSCLC. For the same compound, the growth with NCI-H522 lung was 91.2%; in the assay on A549/ATCC NSCLC, 99.6%; in the assay with 786-0 renal, 99%; in the assay on COLO 205 colon, 106%.
Regarding `C[C@@H]1CC[C@@H]2[C@@H]1[C@H](OC(=O)/C=C/c1ccccc1)[C@]1(c3ccccc3)C[C@@H](OC(=O)CO)[C@@]2(C)O1`, the growth with NCI-H23 lung was 102%; in the assay on NCI-H226 lung, 88.8%; in the assay on NCI-H322M lung, 88%; in the assay on HOP-62 NSCLC, 101%; in the assay on NCI-H460 lung, 92%; with HOP-92 NSCLC, 78.8%. For the same compound, the growth was 88.5% in the assay on NCI-H522 lung, 80.2% with A549/ATCC NSCLC, 98% with 786-0 renal and 107% in the assay on COLO 205 colon.
Take `O=C1C2CC=CCC2C(=O)N1CNc1ccc(Cl)cc1` (stereo not given): the growth in the assay on NCI-H23 lung was 94.2%; in the assay on NCI-H226 lung it was 90.5%; in the assay with NCI-H322M lung, 92.2%; with HOP-62 NSCLC it was 86.4%; in the assay on NCI-H460 lung, 107%; with HOP-92 NSCLC, 62.9%. Besides, the growth in the assay with NCI-H522 lung is 74.7%; in the assay on A549/ATCC NSCLC, 93.6%; in the assay with 786-0 renal it was 89.4%; in the assay with COLO 205 colon, 115%.
Turning to `Fc1ccc(Cc2ccc(F)cc2)cc1`, the growth was 102% in the assay with NCI-H23 lung; 99.9% with NCI-H226 lung; 105% in the assay on NCI-H322M lung; 106% with HOP-62 NSCLC; 108% in the assay on NCI-H460 lung; 100% with HOP-92 NSCLC. Also, the growth in the assay on NCI-H522 lung was 90%; in the assay with A549/ATCC NSCLC, 103%; in the assay with 786-0 renal it was 107%; with COLO 205 colon, 108%.
On to `c1ccc(-c2nc(N3CCOCC3)c3c4c(sc3n2)CCCCC4)nc1`, for which the growth is 66.9% with NCI-H23 lung; 50.4% in the assay on NCI-H226 lung; 67.3% in the assay on NCI-H322M lung; 61% in the assay with HOP-62 NSCLC; 33.4% with NCI-H460 lung; -2.36% (active) in the assay on HOP-92 NSCLC. In addition, the growth in the assay with NCI-H522 lung was 29.5%; with A549/ATCC NSCLC, 51%; in the assay with 786-0 renal, 75.9%; with COLO 205 colon, 52.4%.
`Cc1ccc2c(NCCCN(C)C)c3c(C)nn(C)c3nc2c1`: the growth in the assay with NCI-H23 lung is 51.6%; in the assay on NCI-H226 lung, 41.7%; in the assay on NCI-H322M lung, 34.5%; in the assay with HOP-62 NSCLC it was 41.1%; in the assay on NCI-H460 lung, 8.82% (active); in the assay with HOP-92 NSCLC it was 30%. In addition, the growth is 28.3% in the assay with NCI-H522 lung, 13.7% with A549/ATCC NSCLC, 37.1% with 786-0 renal and 13.4% in the assay with COLO 205 colon.
For `C=C1C(=O)O[C@H]2[C@H]1CC/C(Cn1cc(Cc3c[nH]c4ccccc34)nn1)=C\CC[C@@]1(C)O[C@@H]21`, the growth is 37.1% with NCI-H23 lung; 79.7% in the assay with NCI-H226 lung; 85.1% in the assay on NCI-H322M lung; 76.7% with HOP-62 NSCLC; 79.7% in the assay with NCI-H460 lung; -8.55% (active) in the assay with HOP-92 NSCLC. Also, the growth with NCI-H522 lung was -79.2% (active); with A549/ATCC NSCLC, 57.9%; in the assay with 786-0 renal, -9.3% (active); in the assay with COLO 205 colon, -68.1% (active).
